These results are taken from PubChem BioAssay (Tox21).

The nature of test [1]: qHTS assay to identify small molecule antagonists of the thyroid receptor (TR) signaling pathway (AID 743065). Note: nearly all actives have a fitted effect of over 55% in size. Note: potency is the fitted concentration of half-maximal effect. An outline of the steps: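 Antagonism measured as loss of luciferase signal in GH3 cells stably carrying a TRE-luciferase reporter, co-treated with compound and T3 (1 nM final) for 23.5 h at 37 C. Viability was read in the same well by CellTiter-Fluor.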
(In qHTS, concentration-response curves come from the screen itself.)

Test [2] has as its system thyroid hormone receptor (rat, GH3 cells). Put plainly: qHTS assay to identify small molecule agonists of the thyroid receptor (TR) signaling pathway (AID 743066; calls by dose curve).
Test [3] addresses Estrogen receptor (Homo sapiens) (UniProt P03372). Put plainly: qHTS assay to identify small molecule antagonists of the estrogen receptor alpha (ER-alpha) signaling pathway (AID 743069; active = well fitted curve in the direction sought with a large enough effect in the signal ratio in the repeat runs, not every such curve was filed as active; the % refers to the signal ratio). The procedure, abridged:
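Compound effects are measured against 17beta-estradiol stimulation in HEK293 cells with a UAS-controlled beta-lactamase reporter for ER-alpha. Exposure lasts 18 hr at 37C; LiveBLAzer B/G FRET substrate follows for 2 hr at room temperature.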

A short description of test [4]: qHTS assay to identify small molecule antagonists of the estrogen receptor alpha (ER-alpha) signaling pathway - cell viability counter screen (AID 743074; calls by dose curve;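 note: HEK293 cells carrying ER-alpha-UAS-bla reporter stimulated with 17beta-estradiol; nearly all actives have a fitted effect of over 45% in size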).
For test [5], the target named is Estrogen receptor (Homo sapiens) (UniProt P03372). Put plainly: qHTS assay to identify small molecule agonists of the estrogen receptor alpha (ER-alpha) signaling pathway (AID 743075; calls by dose curve).
Sequence of Estrogen receptor (Homo sapiens) (P03372 whole entry, looked up): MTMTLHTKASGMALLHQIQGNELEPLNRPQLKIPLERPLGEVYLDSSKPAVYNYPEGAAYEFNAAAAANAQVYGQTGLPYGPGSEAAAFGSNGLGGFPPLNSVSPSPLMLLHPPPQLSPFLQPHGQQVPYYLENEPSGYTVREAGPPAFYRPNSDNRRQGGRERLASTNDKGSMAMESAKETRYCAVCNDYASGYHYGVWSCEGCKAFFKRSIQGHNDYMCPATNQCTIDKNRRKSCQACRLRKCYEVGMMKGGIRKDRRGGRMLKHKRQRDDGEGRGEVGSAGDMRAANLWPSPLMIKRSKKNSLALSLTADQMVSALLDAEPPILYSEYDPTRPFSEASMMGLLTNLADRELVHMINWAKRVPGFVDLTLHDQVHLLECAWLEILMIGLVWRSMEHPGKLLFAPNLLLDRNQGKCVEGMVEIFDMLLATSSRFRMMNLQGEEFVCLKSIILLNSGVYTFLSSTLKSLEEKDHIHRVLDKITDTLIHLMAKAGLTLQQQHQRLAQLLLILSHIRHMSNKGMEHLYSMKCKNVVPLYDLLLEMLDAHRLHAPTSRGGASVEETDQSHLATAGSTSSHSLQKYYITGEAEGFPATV
Test [6] shares this target. Put plainly: qHTS assay to identify small molecule agonists of the estrogen receptor alpha (ER-alpha) signaling pathway using the BG1 cell line (AID 743079). Note: nearly all actives have a fitted effect of over 20% in size. Note: potency is the fitted concentration of half-maximal effect.
Test [7] is described as follows: qHTS assay to identify small molecule antagonists of the estrogen receptor alpha (ER-alpha) signaling pathway using the BG1 cell line (AID 743080; calls by dose curve;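 note: BG1 cells stimulated with 17beta-estradiol alongside compound; series mostly up to about 70 µM; nearly all actives have a fitted effect of over 25% in size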). An outline of the steps: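 Luciferase inhibition measured with ONE-Glo after 30 min at RT in BG1Luc4E2 cells given test compounds and 17beta-estradiol for 21.5 h at 37 C; CellTiter-Fluor viability read in the same wells beforehand.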

A short description of test [8]: qHTS assay to identify small molecule antagonists of the estrogen receptor alpha (ER-alpha) signaling pathway using the BG1 cell line - cell viability counter screen (AID 743081).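 Note: compound given together with 17beta-estradiol as the ER stimulus; series mostly up to about 70 µM; nearly all actives have a fitted effect of over 45% in size.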
For a further test, the target named is Aromatase (Homo sapiens) (UniProt P11511). Put plainly: qHTS assay to identify aromatase inhibitors (AID 743083). Note: series mostly up to about 70 µM; nearly all actives have a fitted effect of over 55% in size.
Sequence of Aromatase (Homo sapiens) (P11511 whole entry, looked up): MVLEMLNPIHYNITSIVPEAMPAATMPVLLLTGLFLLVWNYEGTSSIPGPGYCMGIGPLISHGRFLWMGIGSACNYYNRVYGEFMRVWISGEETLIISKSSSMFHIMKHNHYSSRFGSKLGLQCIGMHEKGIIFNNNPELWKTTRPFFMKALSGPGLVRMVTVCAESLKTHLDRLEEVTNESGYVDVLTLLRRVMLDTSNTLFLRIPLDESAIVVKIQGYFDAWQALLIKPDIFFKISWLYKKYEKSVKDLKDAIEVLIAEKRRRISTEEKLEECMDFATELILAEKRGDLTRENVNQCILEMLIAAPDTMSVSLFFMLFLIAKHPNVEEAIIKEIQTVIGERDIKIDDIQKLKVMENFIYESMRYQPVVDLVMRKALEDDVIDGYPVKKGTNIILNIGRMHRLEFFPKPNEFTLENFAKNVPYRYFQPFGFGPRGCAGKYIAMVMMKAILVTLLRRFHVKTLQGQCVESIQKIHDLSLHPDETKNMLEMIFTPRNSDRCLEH
The nature of test [9]: qHTS assay to identify aromatase inhibitors - cell viability counter screen (AID 743084).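 Note: cells stimulated with testosterone during compound exposure; nearly all actives have a fitted effect of over 55% in size.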
In test [10] the target is Aryl hydrocarbon receptor (Homo sapiens) (UniProt P35869). Put plainly: qHTS assay to identify small molecule that activate the aryl hydrocarbon receptor (AhR) signaling pathway (AID 743085).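 For activation: HG2L7.5c1 human HepG2 liver cells with stably integrated DRE-driven firefly reporter; series mostly up to about 70 µM.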 Note: nearly all actives have a fitted effect of over 15% in size. Note: potency is the fitted concentration of half-maximal effect. An outline of the steps:
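Luminescence read-out: ONE-Glo reagent, 30 min at room temperature, in HG2L7.5c1 HepG2 reporter cells treated 24 h at 37C. Viability was measured beforehand by CellTiter-Fluor fluorescence after 30 min at 37C.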

The nature of test [11]: qHTS assay to identify small molecule that activate the aryl hydrocarbon receptor (AhR) signaling pathway - cell viability counter screen (AID 743086). Note: series mostly up to about 70 µM; nearly all actives have a fitted effect of over 45% in size. An outline of the steps: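 Cytotoxicity counter screen: CellTiter-Fluor signal (30 min, 37 C) in 4000 HepG2 cells/well carrying the DRE-luciferase reporter, following 24 h compound exposure at 37 C.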
A short description of test [12]: qHTS assay to identify small molecule antagonists of the peroxisome proliferator-activated receptor gamma (PPARg) signaling pathway - cell viability counter screen (AID 743194). Note: nearly all actives have a fitted effect of over 55% in size. An outline of the steps: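 Viability was measured as CellTiter-Glo luminescence in GeneBLAzer PPARg UAS-bla HEK293H cells. These cells had been exposed 17 h at 37 C to compounds together with rosiglitazone at 50 nM final, with the beta-lactamase readout taken in the same wells.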

Test [13] is described as follows: qHTS assay for small molecule agonists of the antioxidant response element (ARE) signaling pathway (AID 743202; active = well fitted activation curve with a large enough effect in the signal ratio in the repeat runs, not every such curve was filed as active; the % refers to the signal ratio). An outline of the steps: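 An ARE-responsive beta-lactamase gene stably integrated in HepG2 cells serves as reporter. After 5 h plating and 16 h compound incubation at 37 C, fluorescence of the B/G FRET substrate was measured.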
Test [14] in a line: qHTS assay for small molecule agonists of the antioxidant response element (ARE) signaling pathway - cell viability counter screen (AID 743203; calls by dose curve; note: nearly all actives have a fitted effect of over 55% in size). An outline of the steps:
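HepG2 cells carrying ARE-driven beta-lactamase; 2,000 cells/well; 5 hrs plating; compound pinned from DMSO; 16 hrs 37C/5% CO2; CellTiter-Glo added; 30 min RT; luminescence.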

Test [15] can be described thus: qHTS assay for small molecule activators of the heat shock response signaling pathway - cell viability counter screen (AID 743209). Note: nearly all actives have a fitted effect of over 50% in size. An outline of the steps: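 Luminescence from CellTiter-Glo, added after the beta-lactamase FRET read, gave the viability signal. Cells were HSE-bla HeLa treated with DMSO-dissolved compounds for 5 h at 37 C following overnight plating.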

The nature of test [16]: qHTS assay for small molecule activators of the heat shock response signaling pathway (AID 743210; active = well fitted activation curve with a large enough effect in the signal ratio in the repeat runs, with a control signal flat, not every such curve was filed as active; the % refers to the signal ratio;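 note: HeLa cells with beta-lactamase reporter driven by heat shock elements; series mostly up to about 63 µM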). An outline of the steps:
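In HSE-bla HeLa cells, 5 h compound incubation (37 C) precedes addition of LiveBLAzer B/G substrate; after 2.5 h at room temperature, fluorescence intensity indicates reporter induction.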

Test [17] in a line: qHTS assay to identify small molecule agonists of the peroxisome proliferator-activated receptor delta (PPARd) signaling pathway - cell viability counter screen (AID 743211). Note: nearly all actives have a fitted effect of over 55% in size. The procedure, abridged:
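Read-out: CellTiter-Glo luminescence, 30 min RT, measured in the same wells as the beta-lactamase reporter. Cells: GeneBLAzer PPAR delta UAS-bla HEK293H, 3000 cells/well, compound exposure 17 h at 37C.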

Test [18] deals with Peroxisome proliferator-activated receptor gamma (Homo sapiens) (UniProt P37231). Put plainly: qHTS assay to identify small molecule agonists of the peroxisome proliferator-activated receptor gamma (PPARg) signaling pathway (AID 743094; active = well fitted activation curve with a large enough effect in the signal ratio in the repeat runs, not every such curve was filed as active; the % refers to the signal ratio). An outline of the steps: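 Beta-lactamase FRET fluorescence was the read-out after a 1 h room-temperature substrate step, following 17 h compound treatment at 37C of HEK293H cells expressing a UAS-driven bla reporter responsive to PPARg.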
Sequence of Peroxisome proliferator-activated receptor gamma (Homo sapiens) (P37231 whole entry, looked up): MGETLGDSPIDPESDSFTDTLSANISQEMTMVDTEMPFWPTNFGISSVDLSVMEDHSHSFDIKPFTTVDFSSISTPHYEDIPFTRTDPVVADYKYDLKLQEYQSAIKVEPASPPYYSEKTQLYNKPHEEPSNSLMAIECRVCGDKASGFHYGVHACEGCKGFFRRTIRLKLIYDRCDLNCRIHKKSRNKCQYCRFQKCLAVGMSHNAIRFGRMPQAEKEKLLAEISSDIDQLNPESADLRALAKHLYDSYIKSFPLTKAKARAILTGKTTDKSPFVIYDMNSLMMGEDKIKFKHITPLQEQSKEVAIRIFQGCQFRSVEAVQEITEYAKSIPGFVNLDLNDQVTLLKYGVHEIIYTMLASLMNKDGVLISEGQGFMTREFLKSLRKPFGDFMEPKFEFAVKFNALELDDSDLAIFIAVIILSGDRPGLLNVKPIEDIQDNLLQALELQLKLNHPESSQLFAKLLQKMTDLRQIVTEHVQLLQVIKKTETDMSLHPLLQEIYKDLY

Where “and” joins values, the source holds several entries; their conditions need not be identical. Equal values may be shown once. Inconclusive results are not listed. Some structures have more than one record in an assay (separate samples or runs), and their calls can disagree. Calls of active or inactive are those of the source. Unless noted, calls come from the whole dose curve; as a rule, active = well fitted curve in the direction sought with a large enough effect in the repeat runs; inconclusive = weak or mixed curves; inactive = no such curve, though single readings can be large; an effect the other way counts as inactive or inconclusive. Residues, ends and D or L forms follow the SMILES beside them.

Sequence of Aryl hydrocarbon receptor (Homo sapiens) (P35869 whole entry, looked up): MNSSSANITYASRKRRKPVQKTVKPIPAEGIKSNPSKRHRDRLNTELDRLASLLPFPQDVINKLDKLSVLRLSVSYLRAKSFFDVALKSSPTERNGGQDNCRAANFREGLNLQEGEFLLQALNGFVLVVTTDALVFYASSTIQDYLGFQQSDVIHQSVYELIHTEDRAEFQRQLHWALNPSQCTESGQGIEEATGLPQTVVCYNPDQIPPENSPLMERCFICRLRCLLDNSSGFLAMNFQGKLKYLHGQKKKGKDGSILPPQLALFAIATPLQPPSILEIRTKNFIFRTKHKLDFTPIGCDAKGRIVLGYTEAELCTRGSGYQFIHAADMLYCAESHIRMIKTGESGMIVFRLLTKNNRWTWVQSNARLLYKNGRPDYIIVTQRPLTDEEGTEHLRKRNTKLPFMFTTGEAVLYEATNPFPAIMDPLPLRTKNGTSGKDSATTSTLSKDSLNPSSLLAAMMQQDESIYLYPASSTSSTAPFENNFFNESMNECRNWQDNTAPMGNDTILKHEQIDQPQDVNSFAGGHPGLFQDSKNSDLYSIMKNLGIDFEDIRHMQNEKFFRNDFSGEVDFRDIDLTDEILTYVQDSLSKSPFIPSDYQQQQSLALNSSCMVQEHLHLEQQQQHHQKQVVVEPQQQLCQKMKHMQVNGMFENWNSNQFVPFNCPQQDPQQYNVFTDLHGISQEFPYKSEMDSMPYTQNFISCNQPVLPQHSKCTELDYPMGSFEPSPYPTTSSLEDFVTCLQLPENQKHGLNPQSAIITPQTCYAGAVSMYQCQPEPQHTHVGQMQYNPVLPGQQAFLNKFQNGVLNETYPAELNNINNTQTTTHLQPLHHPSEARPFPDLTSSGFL

As to `CC(O)C(=O)O` (stereo unspecified), the Potency entry in test [1], in test [2], in test [3], in [4], in test [5] and in test [6] was “inactive” throughout. In addition, the Potency result (in [7]; in test [8]; with Aromatase (Homo sapiens); in test [9]; in [10]; in test [11]) was “inactive” each time. The Potency entry in [13] is “inactive”. The molecule was classed as inactive in test [12], in [14], in test [15], in test [16] and in test [17].
For `NNC(=O)c1ccncc1`, the Potency result in [1], in test [2], in test [3], in test [4], in [5] and in [6] was “inactive” in each case. Also, the Potency result (in [7]; in [8]; with Aromatase (Homo sapiens); in [9]; in test [11]; in test [13]) was “inactive” each time. The Potency in test [10] is 13.3 µM (active). Moreover, the molecule was classed as inactive in test [18], in test [12], in test [14], in test [15], in test [16] and in test [17].
For `NC(N)=O`, the Potency result in [1], in test [2], in test [3], in test [4], in test [5] and in test [6] was “inactive” in each case. In addition, the Potency result (in [7]; in test [8]; with Aromatase (Homo sapiens); in [9]; in [11]; in test [13]) was “inactive” in each case. Moreover, the molecule was classed as inactive in test [18], in [12], in [14], in test [15], in test [16] and in test [17].
Turning to `CCCNC(=O)NS(=O)(=O)c1ccc(Cl)cc1`, the Potency result in [1], in test [2], in [3], in [4], in [5] and in test [6] was “inactive” throughout. Besides, the Potency result (in [7]; in [8]; with Aromatase (Homo sapiens); in [9]; in test [10]; in [11]) was “inactive” each time. In test [13], the Potency result was “inactive”. Also, the molecule was called inactive in test [18], in test [12], in test [14], in [15], in test [16] and in test [17].
Regarding `O=C(O)CCCCC(=O)O`, the Potency entry in [1], in test [2], in test [3], in [4], in [5] and in test [6] was “inactive” each time. In addition, the Potency entry (in [7]; in test [8]; in the test with Aromatase (Homo sapiens); in test [9]; in test [10]; in test [11]) was “inactive” throughout. Further, the Potency entry in [13] was “inactive”. The result in test [18], in test [12], in [14], in [15] and in [17] was inactive.
`Cc1ccccc1C(OCCN(C)C)c1ccccc1` (stereo unspecified): the Potency in [1] was 21.1 µM (active) and 27.3 µM (active). Besides, the Potency result in test [2], in test [3], in test [4], in test [5], in test [6] and in test [7] was “inactive” each time. Also, the Potency entry (in test [8]; in the test with Aromatase (Homo sapiens); in [9]; in test [10]; in [11]; in test [13]) was “inactive” each time. The result in test [18], in [12], in test [14], in test [15] and in [16] was inactive.
As for `CC(=O)Nc1nnc(S(N)(=O)=O)s1`, the Potency entry in test [1], in test [2], in test [3], in test [4], in test [5] and in test [6] was “inactive” in each case. Also, the Potency entry (in test [7]; in [8]; with Aromatase (Homo sapiens); in test [9]; in [10]; in [11]) was “inactive” each time. For the same molecule, in test [13], the Potency result is “inactive”. Further, the molecule was classed as inactive in test [18], in [12], in [14], in test [15], in [16] and in test [17].
As for `COc1ccc2[nH]cc(CCNC(C)=O)c2c1`, the Potency result in test [1], in test [2], in test [3], in [4], in [5] and in test [7] was “inactive” each time. The Potency result (in test [8]; in the test with Aromatase (Homo sapiens); in test [9]; in test [10]; in test [11]; in test [13]) was “inactive” in each case. The Potency entry in test [6] was “inactive and 55.3 µM (active)”. The molecule was classed as inactive in [18], in test [12], in test [14], in [15], in test [16] and in test [17].
Regarding `Cc1cn([C@H]2C[C@H](N=[N+]=[N-])[C@@H](CO)O2)c(=O)[nH]c1=O`, the Potency result in test [1], in test [2], in test [3], in test [4], in test [5] and in test [7] was “inactive” throughout. For the same molecule, the Potency result (in test [8]; with Aromatase (Homo sapiens); in test [9]; in test [10]; in test [11]; in test [13]) was “inactive” throughout. The Potency result in test [6] is “inactive and 17.7 µM (active)”. Further, the molecule was called inactive in test [18], in test [12], in test [14], in [15], in [16] and in [17].
For the molecule `COC(=O)[C@H](Cc1ccccc1)NC(=O)[C@@H](N)CC(=O)O` (H-Asp-Phe-OMe), the Potency entry in test [1], in test [2], in [3], in test [4], in [5] and in [6] was “inactive” in each case. The Potency entry (in test [7]; in test [8]; in the test with Aromatase (Homo sapiens); in test [9]; in test [10]; in test [11]) was “inactive” each time. Besides, the Potency entry in test [13] was “inactive”. The molecule was classed as inactive in [18], in test [12], in test [14], in [15], in [16] and in test [17].
